MARV entry inh – qHTS for inhibitors of binding or entry into cells for Marburg Virus; Potency, µM (titrated, usually from 37.8 µM), for inactives: at the highest dose activity change, negative = inhibition, actives largely listed as inhibitors; Marburg virus pseudotyped entry inhibition, cell reporter; actives 1.8% (n = 300,000); AID 540276, 2011; calls by dose curve; tested in HEK293 cells
AmpC inh detg – qHTS Inhibitors of AmpC Beta-Lactamase (assay with detergent). P00811. AmpC hydrolysis of nitrocefin, absorbance 480 nm, 0.01% Triton. Potency, µM (series often up to 114 µM), for the others: at the highest dose activity change, negative = inhibition, most hits filed as inhibitors. actives 0.041% (n = 370,000). AID 485294, 2010;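 also: 0% = no-compound wells and -100% = no-enzyme wells; nearly all actives have a fitted effect of over 25% in size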
Target sequence (P00811 whole entry, looked up): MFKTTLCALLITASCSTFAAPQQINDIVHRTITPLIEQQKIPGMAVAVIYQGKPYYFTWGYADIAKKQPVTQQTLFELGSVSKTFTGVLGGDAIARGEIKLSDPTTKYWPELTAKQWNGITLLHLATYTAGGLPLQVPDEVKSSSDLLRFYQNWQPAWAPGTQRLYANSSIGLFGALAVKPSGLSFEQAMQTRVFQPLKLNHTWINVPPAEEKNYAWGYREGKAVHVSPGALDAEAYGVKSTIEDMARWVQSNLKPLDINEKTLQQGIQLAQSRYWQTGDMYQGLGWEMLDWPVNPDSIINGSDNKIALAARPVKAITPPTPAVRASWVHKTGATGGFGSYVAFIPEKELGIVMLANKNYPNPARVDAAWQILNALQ
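AmpC (5.3 nM in the dispensed reagent) in 20 mM phosphate pH 7.0 with 0.01% (detergent screen) or 0.0001% Triton X-100 was preincubated with compounds for 15 min at room temperature. Nitrocefin was then added from an 800 uM solution, and hydrolysis was followed at 480 nm.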
Lassa entry inh – qHTS for Inhibitors of binding or entry into cells for Lassa Virus; Lassa virus pseudotype entry inhibition, cell reporter; Potency, µM (top dose mostly 37.9 µM), inactives show at the top dose activity change, negative = inhibition, actives largely listed as inhibitors; actives 1.2% (n = 300,000); AID 540256, 2011; calls by dose curve; tested in HEK293 cells; also: nearly all actives have a fitted effect of over 50% in size
AmpC inh no detg – qHTS Inhibitors of AmpC Beta-Lactamase (assay without detergent); actives 0.52% (n = 330,000); Potency, µM (top dose mostly 57.1 µM), for the others: at the highest dose activity change, negative = inhibition, usual class: inhibitors; AmpC nitrocefin hydrolysis, absorbance 480 nm, 0.0001% Triton; AID 485341, 2010;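 also: plate controls were no compound for no effect and no enzyme for full effect; nearly all actives have a fitted effect of over 20% in size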
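AmpC (5.3 nM in the dispensed reagent) in 20 mM phosphate pH 7.0 with 0.01% (detergent screen) or 0.0001% Triton X-100 was preincubated with compounds for 15 min at room temperature. Nitrocefin was then added from an 800 uM solution, and hydrolysis was followed at 480 nm.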
AMA1 RON2 block – qHTS for Inhibitors of AMA1-RON; Towards Development of Antimalarial Drug Lead: Primary Screen; AID 720542, 2013; Potency, µM (titrated, usually from 58.2 µM), inactives show top-dose activity change, negative = inhibition, hits mostly inhibitors; AlphaScreen AMA1-biotinylated RON2 peptide binding; actives 0.2% (n = 360,000); Plasmodium falciparum AMA1 (3D7) - RON2 peptide interaction;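 also: 0% = vehicle wells and -100% = peptide control; nearly all actives have a fitted effect of over 45% in size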
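AMA1 (3D7) with his tag at 25 nM final met compounds first, then biotinylated RON2 peptide at 25 nM; detection used donor plus acceptor beads, 10 µg/mL apiece, read by AlphaScreen after 30 min at room temperature.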
Numbers without * were called inactive; ? = inconclusive; · = not tested or not shown; [ ] = remark or other dose. Sampled rows, rich in hits. Any-hit rate of the full collection: about 2.3%. Unless noted, calls follow the shape of the dose curve; as a rule, active = well fitted curve in the direction sought with a large enough effect; inconclusive = small, poorly fitted or top-dose-only effect, or another doubt; inactive = no such curve, though single readings can be large; an effect the other way counts as inactive or inconclusive. Unless noted, % is scaled to controls: 0 for no effect and ±100 for the full control effect; potency is read from the fitted curve at half-maximal effect.

SMILES	MARV entry inh	AmpC inh detg	Lassa entry inh	AmpC inh no detg	AMA1 RON2 block
COc1cccc(/C=N/Nc2ncnc(Cl)c2N)c1O	2.5µM*	?	3.7µM*	-23%	-19%
C[C@H]1CC[C@H]2C(=O)N[C@H](Cc3ccccc3)C(=O)N2[C@H]1c1ccccc1	-17%[14.2 µM]	·	·	·	·
O=C(COc1ccc(S(=O)(=O)Nc2ccccc2)cc1)NCc1ccncc1	?	-4%	2.6µM*	-7%[2.29 µM]	2%
CCOc1cc(C(Nc2cc(C)ccn2)c2ccc3cccnc3c2O)ccc1OC (configuration not stated)	?	-7%	5.6µM*	·	·
O=C(C=Cc1ccco1)c1ccc([N+](=O)[O-])cc1	-21%[46.1 µM]	·	6%[46.1 µM]	·	-20%
Cc1snc(SCC(=O)c2ccc(Cl)cc2)c1C#N	?	?	25%	-50%	10%
COCCCNC(=O)c1sc2ncnc(N3CCc4ccccc4C3)c2c1C	8.2µM*	?	?	150%	9%
O=C(Oc1c(CN2CCOCC2)cc(Cl)c2cccnc12)c1ccc(F)cc1	10µM*	5%	?	27%	-88%
N#CC1=C(N)NC(SCc2ccc(Br)cc2)=C(C#N)C12CCCCC2	·	-15%	·	-27%	-13%
C=CCn1cccc(/C=C/C(=O)c2ccc(C(C)(C)C)cc2)c1=S	?	?	16µM*	-6%	?
COC(=O)C1=CN(c2ccc(OC)cc2)C=C(C(=O)OC)C1c1cc(OC)c(OC)cc1OC	-9%	-7%	0.63µM*	-29%	-2%
COc1cccc(NC(=O)COC(=O)c2cc(S(=O)(=O)N3CCOCC3)ccc2C)c1	18µM*	-8%	-18%	-5%	7%
COc1ccc(-n2c(C)cc(C(=O)COC(=O)c3ccc(O)cc3O)c2C)cc1	·	-15%	·	-49%	-2%
C(=C\c1ccccc1)/C=N/Nc1nncc(-c2ccccc2)n1	32%	-2%	0%	-4%	·
COC(=O)c1ccc(S(=O)(=O)N2CCc3ccccc32)cc1	2.5µM*	5%	?	-4%	2%
CCOC(=O)CCN1C(=O)[C@H]2[C@H]3[C@H](O)[C@H](O)C/C(=N/OCC(C)C)[C@@H]3CC[C@@H]2C1=O	-11%[14.2 µM]	·	·	·	·
Cn1cccc1-c1cc2n(n1)CCC(=O)N2CC(=O)Nc1ccc(F)cc1Cl	·	-1%	-5%[46.1 µM]	·	·
CCOC(=O)C1=C(C)N=C2SC=C(C)N2C1c1ccc(OC)cc1 (configuration not stated)	5µM*	-3%	?	46%	5%
COc1ccc2c(c1)c(C(=O)N/N=C/c1ccc(Br)cc1)c(C)n2C	·	7%	·	-20%	4%
N#C/C(=C\c1ccc(-c2ccc(C(=O)O)cc2)o1)c1nc2ccccc2[nH]1	10µM*	-7%	?	-20%	11%
COc1cccc2cc(S(=O)(=O)c3ccccc3)c(=Nc3ccc4c(c3)OCCO4)oc12	1%	-6%	11%	3.5µM*	4%
O=C(CCN1C(=O)/C(=C/c2cccs2)SC1=S)Nc1ccc(C(=O)O)c(O)c1	·	-4%	·	1.3µM*	?
COc1cc2c(c(OC)c1OC)C(c1ccccc1)(c1ccccc1)CC2NC(=O)C(F)(F)F (configuration not stated)	-10%[14.2 µM]	·	·	·	·
O=C(Nc1ccc(Cl)cc1)C1CCN(c2nc3ccccc3n3cccc23)CC1	·	2%	-27%[46.1 µM]	·	·
CCCCN(C)S(=O)(=O)c1cc(-c2cc(C)no2)ccc1C	·	-10%	-13%[46.1 µM]	·	·
SMILES	MARV entry inh	AmpC inh detg	Lassa entry inh	AmpC inh no detg	AMA1 RON2 block
O=C(NN=Cc1c(O)ccc2ccccc12)c1ccc2c(c1)OCO2	·	·	·	-17%	79%
CCC(Oc1ccccc1F)C(=O)Nc1c(C(=O)c2ccccc2)oc2ccccc12 (configuration not stated)	?	24%	7%[46.1 µM]	·	·
CCOC(=O)c1sc(NC(=S)NC(=O)c2ccccc2)c(C(=O)OCC)c1C	-19%	-16%	-6%	-23%	29%
CCCCCOc1ccc(Br)cc1CSC(=N)N	·	1%	·	2%	-4%
O=C(Nc1ccc(N2CCN(C(=O)c3ccccc3)CC2)cc1)c1ccc(Br)o1	?	-13%	-28%	0%	7%
CCN(CC)CCNC(=S)Nc1ccc2nc(N3CCCC3)cc(C)c2c1	4.1µM*	3%	?	-21%	-10%
Cc1cc(N2CCN(C)CC2)nc2ccc(NC(=O)Nc3ccccc3Cl)cc12	·	17%	?	·	·
Cc1csc(NC(=O)c2cn3ccccc3n2)n1	?	1%	4µM*	-26%	74%
O=Cc1ccc(-c2cccs2)s1	?	·	10µM*	·	8%
COc1ccc(C=CC2=CC3(C)CC2(C)C(c2ccc(OC)cc2)CC3=O)cc1 (configuration not stated)	-13%[14.2 µM]	·	·	·	·
CCN(CC)S(=O)(=O)c1ccc(O)c(NC(=O)c2ccc(N3CCOCC3)c([N+](=O)[O-])c2)c1	-8%	1%	-30%	20µM*	4%
Cc1ccsc1/C=C/c1ccc2cccc(O)c2n1	?	3%	?	-36%	57%
CCc1ccc2c(Cl)c(C(=O)N/N=C/c3c[nH]c4ccccc34)sc2c1	?	0%	10µM*	-40%	11%
Cc1nc(C)c(C(=O)NN=Cc2ccc(N(CCCl)CCCl)cc2)s1	?	·	7.1µM*	·	5%
C=CCOC(=O)N[C@@H](c1coc2ccccc2c1=O)[C@@H](C)C=CCC(=O)OC	-3%[14.2 µM]	·	·	·	·
CC(=Cc1ccccc1)C(=O)c1ccccc1	·	·	·	·	0%
Cc1cc(C)c(C(=O)/C=C/c2cccc3ccccc23)c(=O)[nH]1	?	-10%	6.3µM*	-31%	-9%
COc1cc2c(cc1C(F)(F)F)N(C(=O)Nc1cc(F)cc(-c3cccnc3)c1)CC2	1.3µM*	·	·	·	·
CC1CCN(CCCCOc2ccccc2-c2ccccc2)CC1	2.3µM*	-14%	2.1µM*	25%	-14%
Cc1csc(NC(=O)c2cnc3ccccc3n2)n1	5.6µM*	?	?	-8%	24%
CC(C)Oc1ccc(CNC(=O)CC(c2ccccc2)c2cc(Cl)ccc2O)cc1 (configuration not stated)	?	?	7.3µM*	-21%	-1%
CC(C)c1ccc(NC(=O)c2cc([N+](=O)[O-])ccc2N2CCOCC2)cc1	·	?	·	-14%	-12%
Cc1ccc(-c2nc(C#N)c(NCc3cccc4c3OCO4)o2)cc1	11%	8%	2%	0.32µM*	-21%
COc1ccc(-n2c(COc3ccc(Cl)cc3)nnc2SCc2ccc(C#N)cc2)cc1	-18%	?	?	-10%	-8%
